Test results published in PubChem BioAssay (NCI).
The panel holds about 83,000 compounds, 20% with a hit somewhere; the sample as a whole holds those more often.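 Plates (96-well) were seeded with cells, treated with compound at one concentration, and incubated for 48 hours before percent growth was determined.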 Calls of active or inactive are those of the source. How the source made its calls: active means growth percent below 10; inactive means the rest.

How the values were obtained:
Assay in all cases: NCI-60 one-dose screen, 48 h (100 = growth as untreated, 0 = no growth, -100 = all killed)
Details in all cases: 10 µM unless noted
[1] = tested on: SR leukemia
[2] = tested on: RPMI-8226 leukemia
[3] = tested on: OVCAR-8 ovarian
[4] = tested on: OVCAR-5 ovarian
[5] = tested on: OVCAR-4 ovarian
[6] = tested on: SK-OV-3 ovarian
[7] = tested on: IGROV1 ovarian
[8] = tested on: OVCAR-3 ovarian
[9] = tested on: HS 578T breast
[10] = tested on: NCI/ADR-RES ovarian
[11] = tested on: T-47D breast
[12] = tested on: BT-549 breast
[13] = tested on: MDA-MB-435 melanoma
[14] = tested on: SW-620 colon
[15] = tested on: MCF7 breast
[16] = tested on: HCT-116 colon
[17] = tested on: HCC-2998 colon
[18] = tested on: KM12 colon

Measured: growth

CCOC(=O)c1c2c(n3ccc(NC(=O)CCN4CCCCC4)cc13)C(=O)c1ncccc1C2=O
active: [1] -46.6% | [2] -6.64% | [3] -27% | [4] -58.9% | [5] -13.5% | [8] -10.9% | [13] -61.8% | [14] -20.2% | [15] -61.1% | [16] -61.1% | [17] -66% | [18] -75.6%
inactive: [6] 26.2% | [7] 35.1% | [9] 40.2% | [10] 36.8% | [11] 44.6% | [12] 58.5%

CCCCCCCCCC(=O)Oc1ccc(/C(=C(/C)c2ccccc2)c2ccc(OCCN3CCCC3)cc2)cc1
inactive: [3] 54.5% | [4] 54.4% | [5] 32.6% | [6] 33.9% | [7] 44.6% | [8] 42.9% | [9] 11.9% | [10] 28% | [12] 24.5% | [16] 15.8% | [18] 15.2%
active: [1] -25.7% | [2] -21.8% | [11] 3.1% | [13] -59% | [14] -21.9% | [15] -14.1% | [17] -11.2%

COc1ccc(/C=C2\CN(C(=O)CCN3CCC(=NO)CC3)C/C(=C\c3ccc(OC)cc3)C2=O)cc1
active: [1] 2.16% | [2] -11.1% | [4] -4.94% | [7] -14.1% | [8] 6.9% | [9] 6.95% | [13] -61.4% | [14] -39.3% | [15] -0.32% | [16] -31.8% | [17] -89.5% | [18] -59.6%
inactive: [3] 19.6% | [5] 28.2% | [6] 68% | [10] 11.3% | [11] 23.3% | [12] 15.2%

O=C1C=CC(=O)N1c1ccc(Cc2ccc(N3C(=O)C=CC3=O)cc2)cc1
inactive: [1] 92.6% | [2] 81.6% | [3] 103% | [4] 86.4% | [5] 201% | [6] 101% | [7] 89.7% | [8] 125% | [9] 94.7% | [10] 99.4% | [11] 89.8% | [12] 95.8% | [13] 104% | [14] 110% | [15] 89.5% | [16] 89% | [17] 102% | [18] 100%
